Earlier results as cited in PubChem BioAssay AID977611.
Screen size: about 3,900 compounds; about 3,900 (100%) were called active. No cut-off is given here; in the data, nearly all actives have Kd up to about 4200 µM. So high a share suggests a set chosen from earlier hits. The list shows a part of the results. Where a SMILES comes first, the peptide text is derived from it. Square brackets hold non-standard residues; d marks the D form. Residues, ends and D or L forms follow the SMILES beside them. Peptide text beside a SMILES is read from it. [ ]: non-standard residue; d: D form. The star is where a group is joined. Lys(Me3) = C[N+](C)(C)CCCC[C@H](N)C(=O)O; Orn(CH(NH2)2) = NC(N)NCCC[C@H](N)C(=O)O; X1 = C[C@H](Cc1ccc(O)cc1)N*; Leu(ol) = CC(C)C[C@H](N)CO

Assay: PubChem AID 977611
Conditions: PDB protein-ligand complexes, literature Kd

Q: For `CC[C@H](C)[C@H](N)C(=O)N[C@@H](CCC(N)=O)C(=O)N1CCC[C@H]1C(=O)N1CCC[C@H]1C(=O)N1CCC[C@H]1C(=O)N[C@H](C(=O)N[C@@H](CC(N)=O)C(=O)N[C@@H](CCCNC(N)N)C(=O)N[C@@H](CC(N)=O)C(=O)N[C@@H](CC(C)C)C(=O)N[C@@H](CCCCN)C(=O)N1CCC[C@H]1C(=O)N[C@@H](CC(=O)O)C(=O)N[C@H](C=O)CCCNC(N)N)C(C)C` (H-IQPPPVN[Orn(CH(NH2)2)]NLKPD[Orn(CH(NH2)2)]-aldehyde), which Kd (protein: GROWTH FACTOR RECEPTOR-BOUND PROTEIN 2 SH3 DOMAIN, PDB entry 2vwf) is on record?
A: 8.7 µM (active)

Q: Which Kd (protein: human calmodulin (CaM), PDB entry 1ctr) does the source give for `CN1C=CN(CCCN2c3ccccc3Sc3ccc(C(F)(F)F)cc32)C=C1` here?
A: 1 µM (active)

Q: For `COC(=O)c1cc(N)cc(-c2c(C)noc2C)c1`, which Kd (protein: ATPase family AAA domain-containing protein 2 ATAD2A bromodomain, PDB entry 4tte) is on record?
A: 202 µM (active)

Q: For `Cn1cc(O[C@@H]2O[C@H](CO)[C@H](O)[C@H](O)[C@H]2O)c2ccccc21`, which Kd (protein: PA-I galactophilic lectin, PDB entry 4ljh) is on record?
A: 19.4 µM (active)

Q: Which Kd (protein: anti-HIV-1 Fab 537-10D, PDB entry 3ghe) does the source give for `CC[C@H](C)[C@H](NC(=O)[C@H](Cc1cnc[nH]1)NC(=O)[C@@H](NC(=O)[C@H](CCCNC(N)N)NC(=O)[C@H](CCCCN)NC(=O)[C@@H](N)CCCNC(N)N)[C@@H](C)CC)C(=O)NCC(=O)N1CCC[C@H]1C(=O)NCC(=O)N[C@@H](CCCNC(N)N)C(=O)N[C@@H](C)C(=O)N[C@@H](Cc1ccccc1)C(=O)N[C@@H](Cc1ccc(O)cc1)C(=O)N[C@@H](C)C(=O)N[C@H](C=O)[C@@H](C)O` here?
A: 1.3 µM (active)

Q: With `CC(C)[C@H](NC(=O)CNC(=O)CNC(=O)[C@@H](NC(=O)[C@H](C)N)[C@@H](C)O)C(=O)N[C@@H](CCCC[N+](C)(C)C)C(=O)N[C@@H](CCCCN)C(=O)N1CCC[C@H]1C(=O)N[C@@H](Cc1cnc[nH]1)C(=O)N[C@@H](CCCNC(N)N)C(=O)N[C@H](C)Cc1ccc(O)cc1` (H-ATGGV[Lys(Me3)]KPH[Orn(CH(NH2)2)]-X1) as the compound, how does the Kd (protein: PHD finger protein 1, PDB entry 2m0o) read?
A: 4.2 µM (active)

Q: For `CC(=O)NCCCC[C@H](NC(=O)[C@@H](NC(=O)CNC(=O)CNC(=O)[C@@H](NC(=O)[C@@H](N)CO)[C@@H](C)O)C(C)C)C(=O)N[C@@H](CCCCN)C(=O)N1CCC[C@H]1C(=O)N[C@@H](Cc1cnc[nH]1)C(=O)N[C@@H](CCCNC(N)N)C(=O)N[C@@H](Cc1ccc(O)cc1)C(=O)N[C@@H](CCCCN)C(=O)N[C@@H](CS)C(=O)O`, which Kd (protein: Histone acetyltransferase PCAF, PDB entry 2rnx) is on record?
A: 402 µM (active)

Q: For `O[C@@H]1[C@H](O)[C@@H](O[P+](O)(O)O)[C@H](O[P+](O)(O)O)[C@@H](O)[C@@H]1O[P+](O)(O)O`, which Kd (protein: Ligand-Binding Domain of rat InsP3 Receptor, PDB entry 3t8s) is on record?
A: 0.00282 µM (active)

Q: And the Kd (protein: Rabphilin-3A, PDB entry 4np9)?
A: 9.4 µM (active)

Q: With `NC1NC(=O)c2ncn([C@@H]3O[C@@H]4CO[P+](O)(O)O[C@H]4[C@H]3O)c2N1` (stereo partly drawn) as the compound, how does the Kd (protein: Diguanylate cyclase, PDB entry 4kg1) read?
A: 0.274 µM (active)

Q: Which Kd (protein: Stimulator of interferon genes protein, PDB entry 4loi) does the source give for `Nc1ncnc2c1ncn2[C@@H]1O[C@@H]2CO[P+](O)(O)O[C@@H]3[C@H](O)[C@@H](CO[P+](O)(O)O[C@@H]1[C@@H]2O)O[C@H]3n1cnc2c1NC(N)NC2=O` (stereo partly drawn) here?
A: 0.17 µM (active)

Q: With `Nc1ncnc2c1ncn2[C@@H]1O[C@@H]2CO[P+](O)(O)O[C@@H]3[C@H](O)[C@@H](CO[P+](O)(O)O[C@H]2[C@H]1O)O[C@H]3n1cnc2c1NC(N)NC2=O` (stereo partly drawn) as the compound, how does the Kd (protein: Stimulator of interferon genes protein, PDB entry 4ksy) read?
A: 0.00379 µM (active)

Q: What about the Kd (protein: Stimulator of interferon genes protein, PDB entry 4loh) of the same compound?
A: 0.11 µM (active)

Q: What about the Kd (protein: Stimulator of interferon genes protein, PDB entry 4loj) of the same compound?
A: 0.3 µM (active)

Q: For `CC(C)[C@H](NC(=O)[C@H](CCC(=O)O)NC(=O)[C@H](C)NC(=O)[C@H](Cc1ccc(O)cc1)NC(=O)[C@H](CO)NC(=O)[C@@H]1CCCN1C(=O)[C@@H]1CCCN1C(=O)[C@H](C)NC(=O)[C@@H](N)CCC(=O)O)C(=O)O` (H-EAPPSYAEV-OH), which Kd (protein: 3rd WW domain of Human Nedd4, PDB entry 4n7h) is on record?
A: 3.3 µM (active)

Q: With `CC(C)C[C@H](NC(=O)[C@H](CC(C)C)NC(=O)[C@H](CCCNC(N)N)NC(=O)[C@H](CO)NC(=O)[C@H](CC(C)C)NC(=O)[C@H](CCCNC(N)N)NC(=O)[C@@H]1CCCN1C(=O)CN)C(=O)N[C@@H](CO)C(=O)N[C@@H](Cc1ccc(O)cc1)C(=O)N[C@@H](C)C(=O)O` (HELM PEPTIDE1{G.P.[NC(N)NCCC[C@H](N[*:1])C(=O)[*:2]].L.S.[NC(N)NCCC[C@H](N[*:1])C(=O)[*:2]].L.L.S.Y.A}$$$$V2.0) as the compound, how does the Kd (protein: rat Tom20(translocases of outer mitochondrial membranes), PDB entry 1om2) read?
A: 20 µM (active)

Q: For `CSCC[C@H](NC(=O)[C@@H]1CCCN1C(=O)[C@@H](NC(=O)[C@H](CCCNC(N)N)NC(=O)[C@H](CO)NC(=O)CN)[C@@H](C)O[P+](O)(O)O)C(=O)N[C@@H](Cc1ccc(O)cc1)C(=O)NCC(=O)O` (HELM PEPTIDE1{G.S.[NC(N)NCCC[C@H](N[*:1])C(=O)[*:2]].[C[C@@H](O[P+](O)(O)O)[C@H](N[*:1])C(=O)[*:2]].P.M.Y.G}$$$$V2.0), which Kd (protein: RNA polymerase-associated protein RTF1 homolog, PDB entry 4l1u) is on record?
A: 5.45 µM (active)

Q: For `CC(C)C[C@@H](CO)NC(=O)[C@H](CO)NC(=O)[C@H](CCCNC(N)N)NC(=O)[C@H](CC(C)C)NC(=O)[C@H](CO)NC(=O)[C@H](C)NC(=O)[C@H](CC(C)C)NC(=O)[C@@H]1CCCN1C(=O)[C@H](Cc1ccc(O)cc1)NC(=O)[C@H](CC(C)C)NC(=O)[C@@H](N)CCC(=O)O` (H-ELYPLASL[Orn(CH(NH2)2)]S[Leu(ol)]), which Kd (protein: ALIX, PDB entry 2r05) is on record?
A: 7 µM (active)

Q: Which Kd (protein: ALIX, PDB entry 2r02) does the source give for `CC(C)C[C@H](NC(=O)[C@H](CO)NC(=O)[C@H](CCCNC(N)N)NC(=O)[C@H](CC(C)C)NC(=O)[C@H](CO)NC(=O)[C@@H](NC(=O)[C@H](CC(C)C)NC(=O)[C@@H]1CCCN1C(=O)[C@H](Cc1ccc(O)cc1)NC(=O)[C@H](CC(C)C)NC(=O)[C@@H](N)CCC(=O)O)[C@@H](C)O)C(=O)O` (H-ELYPLTSL[Orn(CH(NH2)2)]SL-OH) here?
A: 8 µM (active)

Q: With H-PLYTSPSLPNITLGLP-OH as the compound, how does the Kd (protein: DNA-binding protein RFXANK, PDB entry 3uxg) read?
A: 109 µM (active)

Q: Which Kd (protein: Ubiquitin ligase Nedd4( WW? domain), PDB entry 1i5h) does the source give for `CC[C@H](C)[C@H](NC(=O)[C@@H]1CCCN1C(=O)[C@H](CC(C)C)NC(=O)[C@@H](NC(=O)[C@H](CO)NC(=O)CN)[C@@H](C)O)C(=O)N1CCC[C@H]1C(=O)NCC(=O)N[C@H](C(=O)N1CCC[C@H]1C(=O)N1CCC[C@H]1C(=O)N1CCC[C@H]1C(=O)N[C@@H](CC(N)=O)C(=O)N[C@@H](Cc1ccc(O)cc1)C(=O)N[C@@H](CC(=O)O)C(=O)N[C@@H](CO)C(=O)N[C@@H](CC(C)C)C(=O)O)[C@@H](C)O` (H-GSTLPIPGTPPPNYDSL-OH) here?
A: 53 µM (active)

Q: With Ac-LPLYTSPSLPNITLGLP-OH as the compound, how does the Kd (protein: Ankyrin Repeat Domains of Human ANKRA2, PDB entry 3v31) read?
A: 1.6 µM (active)

Q: For H-NPGLAYGNPYS-OH, which Kd (protein: Galectin-8, PDB entry 4gxl) is on record?
A: 5.2 µM (active)
